This is a sample that favours compounds with a hit; in the whole collection about 6.3% have one here.
ATXN viability: reduces viability in counter-screen for ATXN expression inhibitors. S2 cells (HEK-293 line with an ATXN2-luciferase reporter) viability, CellTiter-Fluor protease fluorescence, 24 h. AID 651635. actives 0.49% (n = 400,000). Potency, µM (series often up to 56.7 µM), hits mostly cytotoxic; also: nearly all actives have a fitted effect of over 40% in size
HepG2 viability: HepG2 cytotoxicity, counter-screen for TGF-b inhibitors; HepG2 CAGA-GFP viability, ATP luminescence, 18 h; Potency, µM (series often up to 46.1 µM), actives largely listed as cytotoxic; actives 0.76% (n = 410,000); AID 588856
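CellTiter-Glo luminescence gave cytotoxicity after 18 hours at 37 degrees C. The cells were HepG2 CAGA-GFP in 1% FBS DMEM, stimulated with 500 pg/mL TGF-beta after compound addition. %Activity was normalised to no-cell wells (complete cell-killing) and DMSO (no toxicity), and curves were fitted and classified.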
ATXN2 expr inh: ATXN2 expression inhibition; HEK-293 ATXN2-luciferase reporter, luminescence, 24 h; Potency, µM (top dose mostly 57 µM), usual class: inhibitors; actives 0.72% (n = 360,000); AID 1745845; also: nearly all actives have a fitted effect of over 55% in size
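ATXN2-luciferase reporter cells (luciferase flanked by upstream and downstream ATXN2 gene portions) were treated 24 h at 37 °C with compounds at up to 57 uM. SteadyGlo luminescence gave expression; GF-AFC fluorescence gave viability.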
TGFb inhibitor: blocks TGF-b signaling; HepG2 CAGA-GFP TGF-b/SMAD3 reporter, GFP fluorescence, 18 h; TGF-beta stimulated, 500 pg/mL final; Potency, µM (highest dose often 46.1 µM), usual class: inhibitors; actives 1.2% (n = 410,000); AID 588855; also: nearly all actives have a fitted effect of over 65% in size
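Cell-based qHTS in HEPG2 carrying a CAGA-GFP Smad reporter; compounds added before 500 pg/mL final TGF-beta, 18 h incubation at 37 degrees C, GFP fluorescence quantified per cell by imaging cytometry.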
Gal4-VP16 FLuc: inhibits Gal4-VP16 luciferase reporter, ROR gamma counter-screen; Drosophila S2 Gal4-VP16 UAS-luciferase, luminescence, 20 h; Potency, µM (doses to about 53.6 µM), usual class: inhibitors; actives 3.5% (n = 310,000);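 also: Gal4-VP16 expression switched on by copper sulfate through the metallothionein promoter; nearly all actives have a fitted effect of over 50% in size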
RORgamma inh: inhibitors of mouse ROR gamma transcriptional activity | P51450 | Drosophila S2 Gal4-RORgamma UAS-luciferase reporter, 20 h | Potency, µM (titrated, usually from 53.6 µM), usual class: inhibitors | actives 5.4% (n = 310,000) | AID 2551; also: nearly all actives have a fitted effect of over 60% in size
Target sequence (P51450 whole entry, looked up, the tested form may be a part): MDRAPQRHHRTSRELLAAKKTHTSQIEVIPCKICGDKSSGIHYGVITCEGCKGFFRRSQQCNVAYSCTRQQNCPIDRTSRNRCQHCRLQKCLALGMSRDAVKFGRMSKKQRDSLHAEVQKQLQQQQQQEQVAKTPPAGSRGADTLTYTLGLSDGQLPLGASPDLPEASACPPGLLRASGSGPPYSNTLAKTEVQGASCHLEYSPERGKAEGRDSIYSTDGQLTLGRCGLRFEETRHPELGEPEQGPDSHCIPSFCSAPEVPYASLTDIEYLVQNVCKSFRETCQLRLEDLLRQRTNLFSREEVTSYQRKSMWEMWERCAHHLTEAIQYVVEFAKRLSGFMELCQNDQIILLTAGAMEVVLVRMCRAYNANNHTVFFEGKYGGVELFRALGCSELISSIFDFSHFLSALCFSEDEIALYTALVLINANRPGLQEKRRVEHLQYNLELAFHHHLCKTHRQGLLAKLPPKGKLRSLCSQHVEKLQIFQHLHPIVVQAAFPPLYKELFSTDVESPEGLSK
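Stable Schneider cell line, Gal4 DNA-binding domain fused to ROR gamma, UAS-luciferase. Cmpd 1 hr RT → CuSO4 700 uM final → 20 hr RT → luciferase reagent 10 min → luminescence.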
Hits are given with their value; n = inactive; u = inconclusive; x = no result shown; [ ] = remark or other dose. Calls follow the shape of the dose curve; as a rule, active = well fitted curve in the direction sought with a large enough effect; inconclusive = small, poorly fitted or top-dose-only effect, or another doubt; inactive = no such curve, though single readings can be large; an effect the other way counts as inactive or inconclusive.

SMILES | ATXN viability | HepG2 viability | ATXN2 expr inh | TGFb inhibitor | Gal4-VP16 FLuc | RORgamma inh
CCOc1cccc(C(=O)NC(=S)Nc2ccc(N3CCCC3)cc2)c1 | n | n | n | n | 6.31µM | 2.24µM
CCOC(=O)C1=CN(Cc2ccco2)S(=O)(=O)N(C)C1c1ccc(F)c(Cl)c1 (centres undefined) | n | n | n | u | x | x
COc1cc(/C=N/Nc2ccccn2)cc(OC)c1O | x | n | n[11.3 µM] | n | u | u
O=C(O)COc1ccc(/C=N/Nc2nc(Nc3ccccc3)nc(N3CCCCC3)n2)cc1 | n | n | n | n | u | u
Cc1ccccc1N=C/C=C1\N(C)c2ccccc2C1(C)C | n | n | n | n | 13µM | u
O=S(=O)(NC(=S)NC1CCCCC1)c1cccs1 | n | n | n | n | n | 11µM
O=C(C[n+]1ccccc1)Nc1ccccc1Br | n | n | n | n | 2.8µM | 1.3µM
CCCOc1ccc(-c2c(C(=O)N/N=C/c3ccc(C)o3)nnn2-c2nonc2N)cc1 | n | n | x | n | 5.62µM | 3.55µM
S=c1[nH]c(-c2ccccc2)cn1/N=C/c1ccccc1Br | x | n | n | n | u | 1µM
C=C(C)OC(C)=O | x | x | x | x | n | n
COC(=O)c1ccc(NC(=O)CN(C)S(=O)(=O)c2ccc(Br)s2)cc1 | u | n | n | n | x | x
Cc1cc(C)cc(NC(=O)Nc2ccc(-n3ccc(C(F)(F)F)n3)cc2)c1 | u | n | n | n | n | n
NC(=S)N=Nc1c(O)[nH]c2c(Br)cc(Br)cc12 | n | n | n | n | 11µM | 3.5µM
Cc1ccc(C(=O)Nc2ncc(Cc3ccccc3)s2)o1 | x | n | x | n | u | 11µM
CCc1nnc(N/N=C/c2c(F)cccc2Cl)n1N | u | n | x | u | u | u
O=C1CSC(=S)N1/N=C/C=C/c1ccccc1 | n | n | n | n | u | 2.51µM
CC(C)C[C@@H](CC(=O)N[C@@H](CCC(=O)O)CC(=O)O)NC(=O)[C@@H]1CNCC[C@H]1NC(=O)C[C@H](CCCN)NC(=O)C[C@H](Cc1c[nH]c2ccccc12)NC(=O)[C@@H]1CNCC[C@H]1N | x | x | x | x | n | n
Cc1cc(C)cc(NC(=O)CSc2nnc(Cc3cccn3C)n2-c2ccc(F)cc2)c1 | n | n | n | n | 11µM | u
Cc1cccc(Cn2c(NCCO)nc3c2c(=O)n(C)c(=O)n3C)c1 | n | n | n | n | 4.5µM | u
CCCOc1ccc(-c2nc(SCC(=O)c3ccc(Cl)cc3)n[nH]2)cc1 | n | n | n | n | x | x
CCCS(=O)(=O)NC(=O)C1(C)CCN(C(=O)c2ccccc2OC)C1 (centres undefined) | n | n | n | n | x | x
Cc1[nH]n(-c2ccccc2)c(=O)c1/C=N/N(C)c1ccccc1 | n | n | n | u | u | 7.9µM
Nc1ccc(N2CCN(CCCCN3C(=O)C4CCCN4C3=O)CC2)cc1 (centres undefined) | 18µM | n | n | n | n | n
CC(C)ON(CC(=O)NO)S(=O)(=O)c1ccc(-c2ccccc2)cc1 | x | x | x | x | n | n
CCOC(=O)c1nn(-c2ccccc2)c(=O)c2c(NC(C)=O)scc12 | n | 3.2µM | n | n | n | n
SMILES | ATXN viability | HepG2 viability | ATXN2 expr inh | TGFb inhibitor | Gal4-VP16 FLuc | RORgamma inh
CCN(CC)CCN(C)C(=O)c1ccc(-c2ccccc2)nc1N(C)C | n | x | x | x | x | x
C[C@]12CCC(O)CC1=CCC1C2CC[C@]2(C)/C(=N\NC(N)=S)CCC12 (some centres undefined) | n | n | n | n | n | 13µM
COc1ncc2nc(-c3ccc(F)cc3)c(=O)n(-c3ccccc3)c2n1 | x | x | x | x | n | n
O=C(CC1S/C(=N/N=C/c2cccs2)NC1=O)Nc1ccc(Cl)c(Cl)c1 (centres undefined) | n | n | n | n | u | n
O=P(O)(O)C(O)(Cc1cnc2ccccn12)P(=O)(O)O | n | x | x | x | x | x
O=C(NCCc1ccccn1)C1CC12CCN(C(=O)c1cccc(C(F)(F)F)c1)CC2 (centres undefined) | n | x | x | x | x | x
O=C(Nc1cccc(Nc2ncc(Br)c(NCCc3cnc[nH]3)n2)c1)N1CCCC1 | x | x | 19µM | x | x | x
c1ccc(-c2ccc(-c3cn4c(n3)CCC4)cc2)cc1 | n | n | n | n | 11µM | u
Brc1ccc(-c2ccc(/C=N/Nc3nc4ccccc4[nH]3)o2)cc1 | n | n | x | n | 5.01µM | 4.47µM
CCOc1cc(C2C(C#N)=C(N)OC(C)=C2C(C)=O)c(Br)c(Br)c1OC(C)C (centres undefined) | n | n | n | 15.8µM | 12.6µM | u
C#CCOCCOCCOCCNc1nc(N2CCN(C(=O)CCCCCCCCCCNC(=O)[C@@H](CCC(=O)O)n3cc(CCCCCN)nn3)CC2)nc(N2CCN(C(=O)CCCCCCCCCCNC(=O)[C@H]([C@@H](C)CC)n3cc(CCCCCN)nn3)CC2)n1 | u | n | n | u | x | x
COC(=O)/C=C1/S/C(=N/NC(=O)c2ccccc2)NC1=O | n | n | n | n | n | 2.8µM
COc1ccc(S(=O)(=O)c2c(Nc3ccc(C)cc3C)sc(C(=O)c3ccc(F)cc3)c2N)cc1 | x | n | x | n | x | x
CC(C)(C)c1cc(Cc2ccccc2)[nH]n1 | n | n | n | n | n | 18µM
Cc1ccc(NS(=O)(=O)c2cccc3cccnc23)c(Br)c1 | n | n | n | n | n | n
Cc1onc(-c2ccccc2Cl)c1C(=O)Nc1nnc(-c2ccc(F)cc2)s1 | n | n | n | n | n | u
CCc1nc2ccc(C(=O)NCCOc3ccc(OC)cc3)cn2c1N(C)Cc1ccc(OC)cc1 | u | n | n | u | x | x
Cc1ccc2c(C)nc(Nc3nc(CSc4nc5ccccc5[nH]4)cc(=O)[nH]3)nc2c1 | u | n | n | u | 5.6µM | u
CC(C)C(=O)Nc1ncc(-c2cc(C(F)F)nn2-c2c(Cl)cccc2Cl)s1 | x | x | n | x | x | x
CN(C)c1ccc(C=c2c3ccccc3n3c2c2c([n+]3C)CCCC2)cc1 | 22.4µM | n | 8.91µM | 2.51µM | x | x
COCC(=O)Nc1cc(C(=O)NC2CCCc3ccccc32)c2c(c1)nc(-c1ccncc1)n2C (centres undefined) | n | x | x | x | x | x
O=C(N/N=C/c1ccco1)c1cccc(S(=O)(=O)Nc2ccccc2Cl)c1 | n | n | n | n | n | u
Cc1cccc(OCC(=O)Nc2ccncc2)c1C | u | n | n | n | 3.2µM | u
C/C(=N\NC(=O)c1ccccc1[N+](=O)[O-])c1c(O)cc(C)oc1=O | n | n | n | n | 6.31µM | 3.16µM
Cc1ccc(NS(=O)(=O)c2ccc(-c3cnc(C4CC4)o3)cc2)c(C)c1 | u | n | x | 13µM | n | n
COC(=O)c1ccc(N2CN=C(c3ccc(C)cc3)NC2=S)cc1 | n | n | n | n | n | n
COc1cccc(CNC(=O)CSc2ccc(-c3sc(-c4ccccc4)nc3C)nn2)c1 | x | n | x | n | x | x

From PubChem BioAssay
